These results are taken from PubChem BioAssay (NCI).

The panel holds about 83,000 compounds, 20% with a hit somewhere; the sample as a whole holds those more often.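 Assay: single dose, 48 h. Readout: percent growth (0 = no net growth; negative = cell death). Active: <10.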 Unmarked numbers belong to inactive results. The source made the active and inactive calls.

Common to all, as to test: NCI-60 one-dose screen, 48 h (100 = growth as untreated, 0 = no growth, -100 = all killed)
Common to all, as to conditions: 10 µM unless noted

Assay [1] deals with EKVX NSCLC.
Assay [2] relates to SN12C renal.
The subject of assay [3] is UO-31 renal.
Assay [4] relates to TK-10 renal.
Assay [5] has as its system ACHN renal.
Assay [6] deals with CAKI-1 renal.
The subject of assay [7] is A498 renal.
In assay [8] the test system is CCRF-CEM leukemia.
In assay [9] the test system is SR leukemia.
The test system of assay [10] is MOLT-4 leukemia.

With `CCCCSc1cc(C)nc(N)n1`, the growth is 97.2% in [1]; 92.1% in assay [2]; 45.5% in [3]; 93.8% in [4]; 96.9% in assay [5]; 97.6% in assay [6]. The growth was 92.8% in [7], 91.7% in assay [8] and 98% in assay [9].
For the compound `CC(C)C(=O)Cc1cnccn1`, the growth is 99.4% in assay [1]; 98.6% in assay [2]; 90.8% in assay [3]; 104% in [4]; 108% in assay [5]; 83.4% in [6]. The growth is 101% in [7], 115% in [8], 123% in [10] and 114% in [9].
As to `CCN(CC)CCOc1ccc(C2=C(c3ccccc3)CCc3cc(OC)ccc32)cc1`, the growth in assay [1] was 54.4%; in assay [2], 52.3%; in assay [3] it was -76.7% (active); in assay [4], -21.1% (active); in [5] it was 50.5%; in assay [6] it was -26.1% (active). Further, the growth in [7] was -4.36% (active); in assay [8] it was -37.8% (active); in assay [10], -49.7% (active); in assay [9], -42.1% (active).
For the compound `COc1ccc(-c2cc(Cc3cccs3)c(=O)n(Cn3ccc4ccccc43)n2)cc1`, the growth in [1] was 101%; in assay [2], 97.7%; in [3], 83%; in [4] it was 98.1%; in [5] it was 102%; in assay [6], 95.7%. Moreover, the growth in [7] is 98.9%; in assay [8], 66%; in assay [10], 97.5%; in assay [9], 87%.
Regarding `O=C(O)C(=O)O`, the growth in [1] is 103%; in [2], 106%; in [3], 100%; in assay [4], 93.3%; in assay [5] it was 91.9%; in [6] it was 99.2%. The growth in [7] was 92.9%; in assay [8] it was 102%; in assay [9], 136%.
Consider `O=C(c1ccccc1)c1ccccc1Cl`, for which the growth in assay [1] was 101%; in assay [2], 101%; in [3] it was 86.7%; in assay [4], 94.6%; in assay [5], 112%; in assay [6], 109%. Besides, the growth in assay [7] was 86.1%; in assay [8] it was 86.3%; in assay [9] it was 94.5%.
On to `O=C1CCCN1C1CCN(Cc2cc3ccccc3[nH]c2=O)c2ccccc21` (stereo unspecified), for which the growth in [1] is 79%; in [2], 88.3%; in assay [3] it was 52.5%; in assay [4], 93.3%; in [5], 89.1%; in assay [6] it was 79.3%. Also, the growth in assay [7] is 111%; in [8] it was 76.4%; in assay [9] it was 73.1%.
Consider `COc1ccc2[nH]c(-c3ccccc3)cc2c1`, for which the growth in assay [1] was 94.5%; in assay [2], 97.1%; in assay [3], 75.1%; in assay [4], 156%; in assay [5], 101%; in assay [6] it was 99.1%. The figures for the growth in assay [7], in assay [8] and in assay [9] were 89%, 88.5% and -14.8% (active), respectively.
As for `O=C1C(=O)c2ccc(Br)cc2-c2cc(Br)ccc21`, the growth in assay [1] was 99.8%; in [2], 34.1%; in [3], 48.4%; in assay [4], 114%; in [5], 39%; in assay [6] it was 58.1%. Besides, the growth in assay [7] was 115%; in assay [8], 10.1%; in [9], 4.99% (active).
As for `COc1cc(NC(=O)c2cc3ccccc3cc2O)c(OC)cc1Cl`, the growth in assay [1] was 9.25% (active); in assay [2], 10.2%; in [3], -25.8% (active); in [4], 22.6%; in [5] it was 3.75% (active); in assay [6] it was -2.48% (active). The growth in assay [7] was 25.4%; in assay [8] it was -17.4% (active); in [10], -18.8% (active); in assay [9], 1.88% (active).
In the case of `COc1ccc(-c2cn(-c3ccccc3)c(-c3ccccc3)n2)cc1OC`, the growth was 84.9% in assay [1]; 71.9% in [2]; 52.1% in assay [3]; 99.4% in assay [4]; 64.4% in assay [5]; 79.3% in assay [6]. Also, the growth in [7] is 104%; in [8] it was -66.6% (active); in assay [10] it was 77%; in [9] it was 11.3%.
For the compound `Cc1ccc([N+](=O)[O-])cc1NC(=O)Nc1cccc(F)c1`, the growth was 48.6% in assay [1]; 88.9% in assay [2]; 67.7% in assay [3]; 69.1% in [4]; 67.7% in assay [5]; 53.4% in [6]. In addition, the growth in assay [7] is 78.3%; in assay [8], 54.4%; in [10], 62%; in assay [9], 62.6%.
For `CN1CCN(Cc2ccc(NC(=O)c3[nH]ncc3Nc3ccnc4ccnn34)cc2)CC1`, the growth was 100% in [1]; 35.1% in assay [2]; 71.1% in [3]; 103% in assay [4]; 66.4% in assay [5]; 75.4% in [6]. Moreover, the growth in assay [7] is 74.4%; in assay [8] it was 54.6%; in assay [10], 45.5%; in assay [9], 16%.
Take `S=c1[nH]nc2sc3ccccc3n12`: the growth was 116% in [1]; 103% in assay [2]; 84.2% in assay [3]; 126% in assay [4]; 99.2% in assay [5]; 110% in [6]. In addition, the growth in assay [7] is 76.1%; in assay [8], 100%; in [9] it was 88.5%.
Turning to `CCOc1cc(-c2ccc[nH]2)[nH]c1/C=C1\N=C(C)C(C(=O)OC)=C1C`, the growth in assay [1] is -50.3% (active); in [2], -75.8% (active); in assay [3], -79.9% (active); in assay [4] it was -85.8% (active); in assay [5] it was -76.8% (active); in assay [6], -49.2% (active). The growth in assay [7] was -74% (active); in assay [8], -37.8% (active); in assay [10], -53.8% (active); in assay [9], -45.5% (active).
In the case of `COC(=O)CC1=C(C)/C(=C/c2[nH]c(-c3ccc[nH]3)cc2OC)N=C1C`, the growth was 27.9% in assay [1]; 21.4% in assay [2]; -68.9% (active) in [3]; 6.46% (active) in [4]; -13.4% (active) in [5]; 8.04% (active) in [6]. The growth was -5.38% (active) in assay [7], -13.5% (active) in assay [8], -49% (active) in assay [10] and -47.8% (active) in assay [9].
Regarding `COc1cc2c(c(OC)c1OC)-c1ccc(NN(C(=O)c3ccccc3)C(=O)c3ccccc3)c(=O)cc1[C@@H](NC(C)=O)CC2` (tested in a mixture with another compound), the growth in assay [1] is 30.8%; in assay [2] it was 64.8%; in assay [3] it was 62.3%; in assay [4] it was 40.8%; in [5] it was 63%; in assay [6] it was -2.24% (active). The growth was 15.1% in assay [7], 41.9% in [8] and 18.1% in [9].
With `C[n+]1c2ccccc2c(Nc2ccc(N3CCCCC3)cc2)c2[nH]c3ccccc3c21`, the growth is -56.1% (active) in assay [1]; -82.7% (active) in assay [2]; -97.5% (active) in [3]; -79.4% (active) in assay [4]; -96.2% (active) in assay [5]; -96.8% (active) in assay [6]. The growth in assay [7] is -88.3% (active); in assay [8], -49.3% (active); in [10], -63.4% (active); in assay [9], -70.1% (active).
With `COc1ncc(-c2ccc3nccc(C#CCN4CCN(S(C)(=O)=O)CC4)c3c2)cc1NS(=O)(=O)c1ccc(F)cc1F`, the growth was 9.26% (active) in assay [1]; 2.52% (active) in [2]; 5.46% (active) in assay [3]; 12% in [4]; 13.2% in [5]; 4.01% (active) in [6]. In addition, the growth is -52.9% (active) in [7], -7.81% (active) in [8] and 1.58% (active) in [9].
With `O=C(CSc1nc2c(n1Nc1ccccc1)-c1ccccc1SC2)Nc1nc(-c2ccc(Cl)cc2)cs1`, the growth in [1] is 69.8%; in assay [2] it was 73.8%; in assay [3], 79.7%; in [4] it was 110%; in assay [5], 96.5%; in assay [6], 72.8%. Besides, the growth in assay [7] was 55%; in assay [8], 44.8%; in assay [9], 27%.
For `CC(=O)NC1(C(=O)O)CCCC1`, the growth was 112% in assay [1]; 114% in assay [2]; 99.9% in assay [3]; 117% in assay [4]; 105% in assay [5]; 111% in [6]. Also, the figures for the growth in assay [7], in [8] and in assay [9] were 105%, 96.4% and 108%, respectively.
For the compound `O=C(Nc1ccc(Oc2ccc(NC(=O)Nc3ccc([N+](=O)[O-])cc3)cc2)cc1)Nc1ccc([N+](=O)[O-])cc1`, the growth was 17.1% in [1]; 12.1% in assay [2]; -4.36% (active) in [3]; 15.1% in assay [4]; 10.2% in assay [5]; 13.9% in assay [6]. Besides, the growth in assay [7] was 13%; in [8] it was -32% (active); in assay [10] it was -26.4% (active); in assay [9], -3.7% (active).
`Cc1c(C(N)=O)sc2ncn(CC(=O)Nc3ccc(Cl)cc3)c(=O)c12`: the growth in assay [1] is 104%; in assay [2] it was 112%; in assay [3], 160%; in assay [4], 128%; in [5] it was 108%; in assay [6] it was 40.6%. The growth is 126% in assay [7], 121% in assay [8], 112% in assay [10] and 85% in assay [9].
In the case of `COc1ccc(-c2c(N)noc2-c2cc(OC)c3c(c2)OCCO3)cc1`, the growth in [1] is 37.1%; in assay [2] it was 30.8%; in [3] it was 41%; in [4] it was 77.8%; in assay [5] it was 22.3%; in assay [6], 45.4%. For the same compound, the growth in assay [7] was 2.33% (active); in assay [8], 13.4%; in assay [9], 11.6%.
Regarding `CC(=O)c1nc2ccccc2n1CCn1cc(CC(N)C(=O)O)c2ccccc21` (stereo unspecified), the growth was 82.4% in assay [1]; 93.7% in [2]; 69.4% in [3]; 102% in [4]; 96.9% in [5]; 95.9% in [6]. The values for the growth in assay [7], in assay [8] and in assay [9] were 116%, 82.9% and 90.7%, respectively.
As to `O=[N+]([O-])c1ccc(N/N=C/c2c(O)ccc3ccccc23)nc1`, the growth in [1] was 32.3%; in assay [2], 49.4%; in assay [3], 9.52% (active); in assay [4], 47.3%; in assay [5], 15%; in assay [6], 6.36% (active). For the same compound, the growth is 111% in assay [7], 2.5% (active) in assay [8], 10.5% in [10] and 14.1% in assay [9].
As for `COc1ccc(C2CC(c3cccc(Nc4ccnc5cc(Cl)ccc45)c3)=NN2C=O)cc1` (stereo unspecified), the growth in [1] was 39.4%; in assay [2] it was 37.9%; in [3], 22.8%; in assay [4], 41.5%; in [5], 45.5%; in [6], 17.4%. Further, the growth was 7.17% (active) in [7], 7.54% (active) in [8] and 6.76% (active) in assay [9].
As to `O=C(CN1CCCCC1)Sc1nnc2sc3ccccc3n12`, the growth in [1] is 104%; in assay [2], 103%; in assay [3] it was 68.3%; in assay [4] it was 122%; in assay [5], 118%; in assay [6], 86.2%. Also, the growth was 107% in [7], 104% in assay [8], 98.1% in assay [10] and 99.9% in assay [9].
Turning to `Cc1cc(C)n2nc(SCC(=O)Nc3sc4c(c3C(N)=O)CCC4)nc2n1`, the growth was 100% in assay [1]; 103% in assay [2]; 74.1% in assay [3]; 125% in assay [4]; 112% in assay [5]; 94.7% in assay [6]. In addition, the growth in assay [7] was 95.7%; in assay [8], 102%; in assay [10], 109%; in [9], 144%.
